The source of these data is PMC7862700, “An all-to-all approach to the identification of sequence-specific readers for epigenetic DNA modifications on cytosine”.

Test in all cases: DAPPL (digital affinity profiling via proximity ligation, sequencing); 10 mM Tris-HCl pH 7.5, 50 mM NaCl, 1 mM DTT, 4% glycerol, room temperature, 30 min; GST-TFs on glutathione beads, 16-mer random dsDNA library, 0.1% formaldehyde crosslink after washing; high values mean tight binding
The target in one assay is T1, FLI1 (Homo sapiens, UniProt Q01543 1-452).
T1 sequence: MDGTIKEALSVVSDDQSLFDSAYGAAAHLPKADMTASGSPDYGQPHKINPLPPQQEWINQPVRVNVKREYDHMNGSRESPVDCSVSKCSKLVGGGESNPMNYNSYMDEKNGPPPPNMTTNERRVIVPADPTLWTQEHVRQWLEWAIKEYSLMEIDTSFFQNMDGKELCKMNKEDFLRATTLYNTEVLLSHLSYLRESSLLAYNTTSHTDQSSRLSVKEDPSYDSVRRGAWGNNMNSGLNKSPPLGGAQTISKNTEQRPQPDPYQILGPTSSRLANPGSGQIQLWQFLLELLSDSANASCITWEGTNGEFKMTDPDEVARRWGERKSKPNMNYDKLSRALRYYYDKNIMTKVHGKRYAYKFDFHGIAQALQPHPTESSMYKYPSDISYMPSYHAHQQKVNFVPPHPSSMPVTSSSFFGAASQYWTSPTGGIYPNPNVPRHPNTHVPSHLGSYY
Conditions: protein: recombinant; tags: N-terminal GST; dsDNA, one strand shown. The gist of the method:
(§1)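 Binding signal is each hexamer's read frequency for a factor divided by its frequency in the tag-only sample. The factors were GST-fused human transcription factors from yeast, captured on glutathione beads, DNA-barcoded and pooled with that sample. Pools were incubated with 200 nmole of a random double-stranded 16-mer DNA library in Tris/NaCl/DTT/glycerol buffer at room temperature for 30 min, then washed, crosslinked with 0.1% formaldehyde, proximity-ligated with BsaI/T4 ligase (1 h, 37 °C), PCR-amplified and sequenced on an Illumina NextSeq500.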

In the next assay the target is T2, ELK1 (Homo sapiens, UniProt P19419 1-428).
T2 sequence: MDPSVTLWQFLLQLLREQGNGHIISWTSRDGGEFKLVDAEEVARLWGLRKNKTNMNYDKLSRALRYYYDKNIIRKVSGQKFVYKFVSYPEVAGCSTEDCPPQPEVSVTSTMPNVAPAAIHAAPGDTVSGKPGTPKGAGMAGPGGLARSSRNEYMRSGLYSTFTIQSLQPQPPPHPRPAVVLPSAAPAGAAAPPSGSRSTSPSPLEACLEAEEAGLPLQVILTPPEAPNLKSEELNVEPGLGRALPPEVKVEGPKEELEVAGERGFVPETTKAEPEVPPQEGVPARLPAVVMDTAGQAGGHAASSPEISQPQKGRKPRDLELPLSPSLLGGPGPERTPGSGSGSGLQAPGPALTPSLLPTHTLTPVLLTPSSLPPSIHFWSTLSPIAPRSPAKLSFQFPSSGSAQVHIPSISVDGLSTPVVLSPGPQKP
The conditions noted are these: protein: recombinant; tags: N-terminal GST; dsDNA, one strand shown. The gist of the method:
as §1

A further assay concerns the target T3, GABPA (Homo sapiens, UniProt Q06546 1-454).
T3 sequence: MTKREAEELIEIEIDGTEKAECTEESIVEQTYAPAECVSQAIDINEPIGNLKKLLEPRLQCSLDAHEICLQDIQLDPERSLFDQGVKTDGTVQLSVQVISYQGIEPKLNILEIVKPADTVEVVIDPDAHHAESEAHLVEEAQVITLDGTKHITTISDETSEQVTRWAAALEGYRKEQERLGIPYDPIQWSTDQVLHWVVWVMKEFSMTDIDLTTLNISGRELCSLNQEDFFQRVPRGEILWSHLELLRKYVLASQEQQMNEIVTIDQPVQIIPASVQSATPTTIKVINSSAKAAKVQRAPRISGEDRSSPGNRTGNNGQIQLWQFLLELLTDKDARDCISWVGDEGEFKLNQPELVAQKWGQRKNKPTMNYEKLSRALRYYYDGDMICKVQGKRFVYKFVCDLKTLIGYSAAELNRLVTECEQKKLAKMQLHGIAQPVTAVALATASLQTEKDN
Conditions: protein: recombinant; tags: N-terminal GST; dsDNA, one strand shown. The gist of the method: as §1

Another assay deals with T4, ERG (Homo sapiens, UniProt P11308 1-479).
T4 sequence: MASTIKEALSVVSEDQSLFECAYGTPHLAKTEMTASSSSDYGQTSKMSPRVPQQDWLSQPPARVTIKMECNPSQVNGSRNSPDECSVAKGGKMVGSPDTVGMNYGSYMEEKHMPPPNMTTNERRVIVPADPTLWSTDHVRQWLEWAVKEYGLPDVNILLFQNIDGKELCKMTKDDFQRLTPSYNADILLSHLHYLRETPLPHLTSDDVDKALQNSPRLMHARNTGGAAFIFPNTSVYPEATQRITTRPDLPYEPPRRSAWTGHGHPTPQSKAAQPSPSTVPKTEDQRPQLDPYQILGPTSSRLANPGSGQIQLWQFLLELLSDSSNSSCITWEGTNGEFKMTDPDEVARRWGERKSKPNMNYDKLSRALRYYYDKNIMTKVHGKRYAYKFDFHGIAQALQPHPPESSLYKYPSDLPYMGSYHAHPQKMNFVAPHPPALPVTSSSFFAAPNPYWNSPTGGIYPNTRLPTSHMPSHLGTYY
The conditions noted are these: protein: recombinant; tags: N-terminal GST; dsDNA, one strand shown. The method in brief: as §1

A further assay deals with ELF1 (Homo sapiens, UniProt P32519 1-619). The conditions noted are these: protein: recombinant; tags: N-terminal GST; dsDNA, one strand shown. The method in brief:
as §1

In the next assay the target is T5, EHF (Homo sapiens, UniProt Q9NZC4 1-300).
T5 sequence: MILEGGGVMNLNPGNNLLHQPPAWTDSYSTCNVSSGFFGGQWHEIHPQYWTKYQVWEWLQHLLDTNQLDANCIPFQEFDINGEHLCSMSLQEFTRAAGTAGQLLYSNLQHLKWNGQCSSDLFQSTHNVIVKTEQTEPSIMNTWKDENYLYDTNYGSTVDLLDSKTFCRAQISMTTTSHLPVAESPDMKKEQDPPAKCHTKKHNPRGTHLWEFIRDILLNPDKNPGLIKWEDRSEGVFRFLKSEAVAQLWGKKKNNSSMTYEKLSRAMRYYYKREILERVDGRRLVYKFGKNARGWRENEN
Conditions: protein: recombinant; tags: N-terminal GST; dsDNA, one strand shown. The method in brief:
as §1

The next assay concerns the target SPI1 (Homo sapiens, UniProt P17947 1-270). The conditions noted are these: protein: recombinant; tags: N-terminal GST; dsDNA, one strand shown. The gist of the method:
as §1

The next assay has as its target SPIB (Homo sapiens, UniProt Q01892 1-262). The conditions noted are these: protein: recombinant; tags: N-terminal GST; dsDNA, one strand shown. The method in brief: as §1
The target of the next assay is T6, ELK3 (Homo sapiens, UniProt P41970 1-407).
T6 sequence: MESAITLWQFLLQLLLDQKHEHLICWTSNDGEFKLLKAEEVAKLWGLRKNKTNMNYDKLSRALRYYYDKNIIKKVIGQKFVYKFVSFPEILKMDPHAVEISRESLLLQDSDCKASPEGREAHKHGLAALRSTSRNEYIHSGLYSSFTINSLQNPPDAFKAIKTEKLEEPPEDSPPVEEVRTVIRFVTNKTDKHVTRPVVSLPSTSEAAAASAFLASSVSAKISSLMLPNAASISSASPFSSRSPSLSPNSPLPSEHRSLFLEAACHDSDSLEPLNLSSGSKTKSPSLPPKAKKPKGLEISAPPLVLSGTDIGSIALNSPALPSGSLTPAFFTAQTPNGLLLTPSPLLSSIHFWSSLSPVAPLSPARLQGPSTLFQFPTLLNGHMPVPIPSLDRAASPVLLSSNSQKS
The conditions noted are these: protein: recombinant; tags: N-terminal GST; dsDNA, one strand shown. The gist of the method:
as §1

The target in another assay is T7, FEV (Homo sapiens, UniProt Q99581 1-238).
T7 sequence: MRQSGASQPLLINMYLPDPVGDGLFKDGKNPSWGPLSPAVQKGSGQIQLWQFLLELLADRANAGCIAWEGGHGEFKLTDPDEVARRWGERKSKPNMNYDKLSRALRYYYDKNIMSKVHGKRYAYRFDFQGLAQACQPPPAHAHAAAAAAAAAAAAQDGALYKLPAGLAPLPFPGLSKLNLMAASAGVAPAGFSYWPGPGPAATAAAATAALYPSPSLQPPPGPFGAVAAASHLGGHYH
Conditions: protein: recombinant; tags: N-terminal GST; dsDNA, one strand shown. The gist of the method: as §1

The next assay deals with ETV5 (Homo sapiens, UniProt P41161 1-510). The conditions noted are these: protein: recombinant; tags: N-terminal GST; dsDNA, one strand shown. The method in brief:
as §1

A further assay addresses HSF1 (Homo sapiens, UniProt Q00613 1-529). The conditions noted are these: protein: recombinant; tags: N-terminal GST; chain copies: 3; dsDNA, one strand shown. The method in brief:
as §1

The target in a further assay is T8, SPIC (Homo sapiens, UniProt Q8N5J4 1-248).
T8 sequence: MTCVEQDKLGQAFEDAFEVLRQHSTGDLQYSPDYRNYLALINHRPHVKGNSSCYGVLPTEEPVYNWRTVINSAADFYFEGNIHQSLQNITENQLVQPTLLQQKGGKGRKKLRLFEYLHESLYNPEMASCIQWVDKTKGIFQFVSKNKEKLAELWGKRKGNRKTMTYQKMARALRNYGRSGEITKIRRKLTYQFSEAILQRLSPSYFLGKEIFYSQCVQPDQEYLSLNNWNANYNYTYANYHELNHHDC
Conditions: protein: recombinant; tags: N-terminal GST; dsDNA, one strand shown. The gist of the method: as §1

In a further assay the target is ELF4 (Homo sapiens, UniProt Q99607 1-663). Conditions: protein: recombinant; tags: N-terminal GST; dsDNA, one strand shown. The method in brief:
as §1

A further assay has as its target T9, ELK4 (Homo sapiens, UniProt P28324-2 1-405).
T9 sequence: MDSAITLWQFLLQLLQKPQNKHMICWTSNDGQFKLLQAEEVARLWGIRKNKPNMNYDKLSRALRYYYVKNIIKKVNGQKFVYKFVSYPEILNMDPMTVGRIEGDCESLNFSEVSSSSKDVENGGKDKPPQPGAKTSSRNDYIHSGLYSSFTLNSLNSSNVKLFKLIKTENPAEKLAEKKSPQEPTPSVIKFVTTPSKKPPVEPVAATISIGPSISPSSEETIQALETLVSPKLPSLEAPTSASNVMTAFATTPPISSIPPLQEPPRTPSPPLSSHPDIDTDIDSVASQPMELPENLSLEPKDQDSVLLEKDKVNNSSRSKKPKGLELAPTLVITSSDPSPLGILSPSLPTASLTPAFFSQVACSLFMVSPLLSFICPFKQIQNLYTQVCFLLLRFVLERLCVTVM
Conditions: protein: recombinant; tags: N-terminal GST; dsDNA, one strand shown. The gist of the method:
as §1

The target in another assay is T10, ETV2 (Homo sapiens, UniProt O00321 1-342).
T10 sequence: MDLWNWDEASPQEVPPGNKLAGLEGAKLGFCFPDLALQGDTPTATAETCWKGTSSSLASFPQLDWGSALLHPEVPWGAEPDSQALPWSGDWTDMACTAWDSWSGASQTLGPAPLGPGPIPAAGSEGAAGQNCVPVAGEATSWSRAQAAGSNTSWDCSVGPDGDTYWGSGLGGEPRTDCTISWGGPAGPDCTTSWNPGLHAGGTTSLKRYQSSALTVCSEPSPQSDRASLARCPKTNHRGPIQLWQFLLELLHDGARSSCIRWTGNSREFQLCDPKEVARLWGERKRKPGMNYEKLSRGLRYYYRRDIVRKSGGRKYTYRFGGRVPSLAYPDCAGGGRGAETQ
The conditions noted are these: protein: recombinant; tags: N-terminal GST; dsDNA, one strand shown. The method in brief:
as §1

Another assay addresses T11, ELF3 (Homo sapiens, UniProt P78545 1-371).
T11 sequence: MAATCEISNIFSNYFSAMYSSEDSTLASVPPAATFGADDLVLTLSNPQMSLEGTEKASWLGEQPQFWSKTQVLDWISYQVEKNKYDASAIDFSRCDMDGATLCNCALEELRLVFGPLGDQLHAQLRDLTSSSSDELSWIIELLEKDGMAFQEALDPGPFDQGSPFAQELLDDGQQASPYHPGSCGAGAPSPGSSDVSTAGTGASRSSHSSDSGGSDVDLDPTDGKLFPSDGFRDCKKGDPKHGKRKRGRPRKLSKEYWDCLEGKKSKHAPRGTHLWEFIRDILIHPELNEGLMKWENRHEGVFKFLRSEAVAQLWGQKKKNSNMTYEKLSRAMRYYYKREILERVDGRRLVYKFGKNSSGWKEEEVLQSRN
Conditions: protein: recombinant; tags: N-terminal GST; dsDNA, one strand shown. The method in brief: as §1

For the next assay, the target named is CRX (Homo sapiens, UniProt O43186 1-299). The conditions noted are these: protein: recombinant; tags: N-terminal GST; dsDNA, one strand shown. The gist of the method:
as §1

The target of a further assay is ETV1 (Homo sapiens, UniProt P50549 1-477). The conditions noted are these: protein: recombinant; tags: N-terminal GST; dsDNA, one strand shown. The gist of the method: as §1
ETV1, sequence (P50549 whole entry): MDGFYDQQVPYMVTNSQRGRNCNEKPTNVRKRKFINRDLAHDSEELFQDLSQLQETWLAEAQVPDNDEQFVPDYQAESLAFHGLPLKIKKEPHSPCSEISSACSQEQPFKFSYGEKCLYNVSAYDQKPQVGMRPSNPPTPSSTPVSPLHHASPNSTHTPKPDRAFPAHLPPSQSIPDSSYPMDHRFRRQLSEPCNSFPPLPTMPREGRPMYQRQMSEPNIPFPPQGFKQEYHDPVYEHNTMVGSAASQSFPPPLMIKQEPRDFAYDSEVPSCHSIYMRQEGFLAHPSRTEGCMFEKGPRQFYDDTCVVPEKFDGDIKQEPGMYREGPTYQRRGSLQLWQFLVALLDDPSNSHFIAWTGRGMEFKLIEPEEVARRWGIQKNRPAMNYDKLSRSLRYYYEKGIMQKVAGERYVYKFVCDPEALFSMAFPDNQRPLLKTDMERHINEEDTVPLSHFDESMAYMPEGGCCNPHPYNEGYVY

SPIB, sequence (Q01892 whole entry): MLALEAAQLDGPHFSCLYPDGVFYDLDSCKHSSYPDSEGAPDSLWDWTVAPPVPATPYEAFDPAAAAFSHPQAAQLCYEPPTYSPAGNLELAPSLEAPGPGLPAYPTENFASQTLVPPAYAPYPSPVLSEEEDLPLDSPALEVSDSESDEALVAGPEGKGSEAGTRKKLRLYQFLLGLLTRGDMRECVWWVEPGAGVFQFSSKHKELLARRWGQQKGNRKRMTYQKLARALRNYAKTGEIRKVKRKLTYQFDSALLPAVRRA
ELF4, sequence (Q99607 whole entry): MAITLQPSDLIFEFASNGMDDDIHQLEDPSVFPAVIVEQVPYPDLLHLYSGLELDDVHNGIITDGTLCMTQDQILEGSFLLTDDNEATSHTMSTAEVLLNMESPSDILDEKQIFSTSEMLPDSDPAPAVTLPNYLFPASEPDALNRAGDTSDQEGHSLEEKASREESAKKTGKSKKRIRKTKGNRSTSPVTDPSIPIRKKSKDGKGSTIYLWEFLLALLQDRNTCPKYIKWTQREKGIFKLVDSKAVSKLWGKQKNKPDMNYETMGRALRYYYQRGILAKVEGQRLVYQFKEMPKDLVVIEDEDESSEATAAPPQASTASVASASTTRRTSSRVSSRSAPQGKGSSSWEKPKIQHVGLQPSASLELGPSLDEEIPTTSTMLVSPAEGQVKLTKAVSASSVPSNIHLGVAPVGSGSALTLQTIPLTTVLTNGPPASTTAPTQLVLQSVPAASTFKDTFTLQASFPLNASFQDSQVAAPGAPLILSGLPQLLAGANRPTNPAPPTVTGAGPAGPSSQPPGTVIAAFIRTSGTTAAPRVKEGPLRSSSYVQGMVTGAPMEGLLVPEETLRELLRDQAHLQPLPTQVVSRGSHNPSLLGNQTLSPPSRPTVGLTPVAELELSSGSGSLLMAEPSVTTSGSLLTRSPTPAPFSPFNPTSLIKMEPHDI
HSF1, sequence (Q00613 whole entry): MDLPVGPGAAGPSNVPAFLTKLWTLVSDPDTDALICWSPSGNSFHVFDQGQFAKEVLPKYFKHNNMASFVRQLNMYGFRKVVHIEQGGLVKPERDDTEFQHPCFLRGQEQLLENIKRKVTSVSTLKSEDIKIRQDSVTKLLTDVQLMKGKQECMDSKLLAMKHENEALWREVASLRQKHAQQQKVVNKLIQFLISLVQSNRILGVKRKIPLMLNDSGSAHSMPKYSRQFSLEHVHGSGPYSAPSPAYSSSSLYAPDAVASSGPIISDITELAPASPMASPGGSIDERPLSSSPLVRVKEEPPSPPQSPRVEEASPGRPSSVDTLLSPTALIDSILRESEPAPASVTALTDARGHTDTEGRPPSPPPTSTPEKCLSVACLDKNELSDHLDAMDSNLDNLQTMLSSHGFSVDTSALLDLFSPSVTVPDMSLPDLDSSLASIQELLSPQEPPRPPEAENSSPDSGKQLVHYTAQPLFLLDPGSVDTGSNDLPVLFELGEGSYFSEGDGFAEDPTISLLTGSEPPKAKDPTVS
ETV5, sequence (P41161 whole entry): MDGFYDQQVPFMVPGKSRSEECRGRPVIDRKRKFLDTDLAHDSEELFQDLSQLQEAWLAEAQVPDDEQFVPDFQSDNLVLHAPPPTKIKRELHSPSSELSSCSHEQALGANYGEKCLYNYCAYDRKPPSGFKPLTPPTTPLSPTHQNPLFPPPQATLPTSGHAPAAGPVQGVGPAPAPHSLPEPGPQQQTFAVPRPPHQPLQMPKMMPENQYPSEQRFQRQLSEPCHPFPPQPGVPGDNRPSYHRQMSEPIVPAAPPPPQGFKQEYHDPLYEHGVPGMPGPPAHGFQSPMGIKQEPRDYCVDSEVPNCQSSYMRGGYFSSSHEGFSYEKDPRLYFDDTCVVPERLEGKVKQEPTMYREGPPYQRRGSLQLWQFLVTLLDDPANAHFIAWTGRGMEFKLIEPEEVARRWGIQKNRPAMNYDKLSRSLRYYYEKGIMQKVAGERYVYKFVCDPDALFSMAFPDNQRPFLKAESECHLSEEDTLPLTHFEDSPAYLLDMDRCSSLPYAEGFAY
CRX, sequence (O43186 whole entry): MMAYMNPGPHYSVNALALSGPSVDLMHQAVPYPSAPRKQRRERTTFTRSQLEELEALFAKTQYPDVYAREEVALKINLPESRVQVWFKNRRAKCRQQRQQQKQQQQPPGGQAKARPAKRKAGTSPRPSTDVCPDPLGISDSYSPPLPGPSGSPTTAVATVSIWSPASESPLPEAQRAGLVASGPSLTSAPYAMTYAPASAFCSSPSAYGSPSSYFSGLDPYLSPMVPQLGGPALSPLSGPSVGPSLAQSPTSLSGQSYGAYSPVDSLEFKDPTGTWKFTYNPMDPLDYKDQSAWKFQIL
ELF1, sequence (P32519 whole entry): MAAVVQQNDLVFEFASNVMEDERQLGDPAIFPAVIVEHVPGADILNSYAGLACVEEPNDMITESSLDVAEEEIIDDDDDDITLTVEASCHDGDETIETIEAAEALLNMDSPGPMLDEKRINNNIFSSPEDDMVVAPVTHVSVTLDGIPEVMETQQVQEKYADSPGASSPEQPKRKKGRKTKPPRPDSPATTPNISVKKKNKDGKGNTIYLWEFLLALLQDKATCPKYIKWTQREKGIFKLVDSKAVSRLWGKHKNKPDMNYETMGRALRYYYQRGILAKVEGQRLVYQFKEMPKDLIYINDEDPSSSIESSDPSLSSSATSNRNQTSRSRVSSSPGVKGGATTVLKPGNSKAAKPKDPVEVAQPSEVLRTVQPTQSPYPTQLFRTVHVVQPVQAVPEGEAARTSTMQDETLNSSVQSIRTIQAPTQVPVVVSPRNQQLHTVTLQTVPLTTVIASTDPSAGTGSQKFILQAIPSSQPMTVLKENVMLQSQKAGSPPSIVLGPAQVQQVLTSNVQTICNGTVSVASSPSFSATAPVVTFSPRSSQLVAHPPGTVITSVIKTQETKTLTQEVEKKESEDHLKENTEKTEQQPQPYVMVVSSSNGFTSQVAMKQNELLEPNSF

Take TTCCCC: the binding signal with FLI1 was 1.74 fold enrichment (6-mer frequency, TF over GST control); with ELK1, 1.58 fold enrichment (6-mer frequency, TF over GST control); with GABPA, 1.71 fold enrichment (6-mer frequency, TF over GST control); with ERG, 1.67 fold enrichment (6-mer frequency, TF over GST control); in the assay with ELF1 it was 1.72 fold enrichment (6-mer frequency, TF over GST control); with EHF, 1.68 fold enrichment (6-mer frequency, TF over GST control). Further, the binding signal with SPI1 was 2.54 fold enrichment (6-mer frequency, TF over GST control); with SPIB, 1.66 fold enrichment (6-mer frequency, TF over GST control); in the assay with ELK3, 1.61 fold enrichment (6-mer frequency, TF over GST control); in the assay with FEV it was 1.64 fold enrichment (6-mer frequency, TF over GST control); in the assay with ETV5, 1.71 fold enrichment (6-mer frequency, TF over GST control); with HSF1, 1.42 fold enrichment (6-mer frequency, TF over GST control). The binding signal with SPIC was 1.87 fold enrichment (6-mer frequency, TF over GST control); with ELF4, 1.78 fold enrichment (6-mer frequency, TF over GST control); in the assay with ELK4, 1.48 fold enrichment (6-mer frequency, TF over GST control); with ETV2, 1.8 fold enrichment (6-mer frequency, TF over GST control); in the assay with ELF3, 1.64 fold enrichment (6-mer frequency, TF over GST control); with CRX, 1.44 fold enrichment (6-mer frequency, TF over GST control). Further, the binding signal with ETV1 was 1.69 fold enrichment (6-mer frequency, TF over GST control).
